Measurements reported in PubChem BioAssay AID1850 (Southern Research Specialized Biocontainment Screening …, 2009).
Hit rate of the full screen: of about 310,000 compounds, about 1,000 (0.32%) were called active. A selection follows. Results with a measured potency or affinity are listed apart. A number with no mark means an inactive call. The rule behind the calls is not given here.

Test: Inhibition of PhoP regulon, Salmonella typhi GFP reporter cells, confirmation, 4 h (AID 1850);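 note: 0% = induced wells with vehicle and 100% = uninduced wells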
Details: Salmonella Typhi PhoP-promoter GFP reporter, fluorescence, at 50 µM, stronger effect = higher value

Compound	inhibition
O=C(CSc1ccccn1)N/N=C/c1cccc([N+](=O)[O-])c1	1.33%
Cc1nn(C)cc1/C=N/NC(=O)CSc1ccccn1	3.55%
COc1ccc(NC(=O)CN2C(=O)c3cccc4cccc2c34)cc1OC	-7.56%
O=C(Cn1cc(C(F)(F)F)cc(Cl)c1=O)NCc1ccc(Cl)cc1	-1.19%
CCCCOC(=O)c1ccc(-c2ccc(/C=N/NC(=S)NCC)o2)cc1	-7.32%
O=[N+]([O-])c1ccc(/C([O-])=C(/C(=S)NCc2ccco2)[n+]2ccccc2)cc1	13.8%
O=C(NC1CCN(Cc2ccccc2)CC1)C1CCN(S(=O)(=O)c2ccccc2)CC1	5.66%
Clc1ccc(-c2csc(N3CCc4ccccc4C3)n2)cc1	5.55%
CC(C)CN=CC1=C(O)c2ccccc2C1=O	5.42%
CC(C)(C)CN1CCN(Cc2cc3ccccc3[nH]2)CC1CCO (stereo unspecified)	2.46%
Cc1cc(C)n(C(=O)Cn2nc([N+](=O)[O-])cc2C)n1	-5.88%
O=C1CSC(c2cccc([N+](=O)[O-])c2)N1c1ccccc1 (stereo unspecified)	0.65%
Clc1ccccc1OCCCCN1CCCCC1	-2.94%
CN1CCCC(CC2Oc3ccccc3Sc3ccccc32)C1 (stereo unspecified)	11.3%
OCCC1CN(Cc2cccc3c2OCO3)CCN1C1CCCCC1 (stereo unspecified)	-4.26%
Cc1ccc(S(=O)(=O)N(C)C(=O)NC(=O)NS(=O)(=O)c2ccccc2)cc1	-5.97%
CCC(=O)/C=C1\Sc2ccc(OC)cc2N1CCO	-12.9%
CCC(/C=C1\Sc2ccc(OC)cc2N1CC)=C\c1sc2ccc(OC)cc2[n+]1CCCS(=O)(=O)[O-]	-7.82%
COc1ccc(/C=N/Nc2nc(C)cc(-c3ccccc3)n2)cc1OC	-1.16%
COc1ccc(-c2ccc(=O)n(Cc3cccc(Cl)c3)n2)cc1	-10.8%
CCC(=O)Nc1ccc(N/C(N)=N/c2nc(C)cc(C)n2)cc1	-8.68%

Compound	inhibition
Cc1ccc(N/C(N)=N/c2nc(C)cc(C)n2)cc1	-9.13%
Cc1cc(C)nc(/N=C(\N)Nc2cc([N+](=O)[O-])ccc2C)n1	-1.74%
COc1ccc(C)cc1N/C(N)=N/c1nc(C)cc(C)n1	-5.2%
O=C(NCCF)C1Nc2ccc(OC(F)(F)F)cc2C2C=CCC12 (stereo unspecified)	9.88%
C=CCN(C(=O)c1csnn1)C(C(=O)NCc1ccccc1)c1c(F)cccc1Cl (stereo unspecified)	-1.14%
CN(CC(=O)N1CCN(c2cccc(Cl)c2)CC1)S(=O)(=O)c1cccs1	2.82%
CCOC(=O)C(C)NC(=O)CCc1nnc2ccc(N3CCCCC3)nn12 (stereo unspecified)	1.43%
CC(=O)c1c(C)[nH]c(C(=O)N2CCN(c3ccccn3)CC2)c1C	2.98%
Nc1nnc(SCC(=O)OCC(=O)c2ccccc2Br)s1	1.19%
C#CCOCCOCCOCCNc1nc(N2CCN(C(=O)CCCCCCCCCCNC(=O)Cn3cc(C[C@@H](C)O)nn3)CC2)nc(N2CCN(C(=O)CCCCCCCCCCNC(=O)[C@@H]([C@H](C)O)n3cc(C)nn3)CC2)n1	-25.3%
C#CCOCCOCCOCCNc1nc(N2CCN(C(=O)CCCCCCCCCCNC(=O)Cn3cc(CCCCCN)nn3)CC2)nc(N2CCN(C(=O)CCCCCCCCCCNC(=O)Cn3cc(C[C@@H](C)O)nn3)CC2)n1	-2.3%
C#CCOCCOCCOCCNc1nc(N2CCN(C(=O)CCCCCCCCCCNC(=O)[C@H](CCC(=O)O)n3cc(CCCCCN)nn3)CC2)nc(N2CCN(C(=O)CCCCCCCCCCNC(=O)[C@@H]([C@H](C)O)n3cc(C)nn3)CC2)n1	-1.84%
C#CCOCCOCCOCCNc1nc(N2CCOCC2)nc(N2CCN(C(=O)CCCCCCCCCCNC(=O)[C@@H]([C@H](C)CC)n3cc(CCCCCN)nn3)CC2)n1	2.64%
C#CCOCCOCCOCCNc1nc(N2CCN(C(=O)Cn3cc(CCCCN)nn3)CC2)nc(N2CCN(C(=O)[C@H]([C@@H](C)CC)n3cc(CCCN=C(N)N)nn3)CC2)n1	5.45%
C#CCOCCOCCOCCNc1nc(N2CCN(C(=O)Cn3cc(CCCN=C(N)N)nn3)CC2)nc(N2CCN(C(=O)[C@H]([C@@H](C)CC)n3cc(CCCCN)nn3)CC2)n1	-18%
C#CCOCCOCCOCCNc1nc(N2CCN(C(=O)CCCCCCCCCCNC(=O)Cn3cc(CCCCCN)nn3)CC2)nc(N2CCN(C(=O)CCCCCCCCCCNC(=O)[C@H](CO)n3cc(CCCCCN)nn3)CC2)n1	16.5%
C#CCOCCOCCOCCNc1nc(N2CCN(C(=O)CCCCCCCCCCNC(=O)Cn3cc(C[C@@H](C)O)nn3)CC2)nc(N2CCN(C(=O)CCCCCCCCCCNC(=O)[C@@H](CCC(=O)O)n3cc(CCCCCN)nn3)CC2)n1	-25.1%
CN(CC(=O)NCc1ccncc1)S(=O)(=O)c1ccc(F)cc1	9.34%
COc1cc(C(=O)NCC(=O)N/N=C(\C)Cc2ccccc2)cc(OC)c1OC	8.05%
Cc1cccc(CC(C)NC(=O)c2cc(COc3ccc(C)c(C)c3)on2)n1 (stereo unspecified)	-0.63%
